Experimental data published in PubChem BioAssay (NCI).
The panel holds about 83,000 compounds, 20% with a hit somewhere; the sample as a whole holds those more often.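 Activity criterion: percent growth below 10, measured after cells in 96-well plates were exposed to a single compound concentration for 48 hours.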 Calls of active or inactive are those of the source.

Key:
Test in all cases: NCI-60 one-dose screen, 48 h (100 = growth as untreated, 0 = no growth, -100 = all killed)
HCT-15 colon = settings: 10 µM unless noted
HT29 colon = settings: 10 µM unless noted
SNB-75 CNS = settings: 10 µM unless noted
SNB-19 CNS = settings: 10 µM unless noted
U251 CNS = settings: 10 µM unless noted
PC-3 prostate = settings: 10 µM unless noted
SK-MEL-5 melanoma = settings: 10 µM unless noted
UACC-62 melanoma = settings: 10 µM unless noted
LOX IMVI melanoma = settings: 10 µM
SK-MEL-28 melanoma = settings: 10 µM unless noted
SK-MEL-2 melanoma = settings: 10 µM unless noted
EKVX NSCLC = settings: 10 µM unless noted
SN12C renal = settings: 10 µM unless noted
UO-31 renal = settings: 10 µM unless noted
TK-10 renal = settings: 10 µM unless noted
ACHN renal = settings: 10 µM unless noted
CAKI-1 renal = settings: 10 µM unless noted
A498 renal = settings: 10 µM unless noted
CCRF-CEM leukemia = settings: 10 µM unless noted
MOLT-4 leukemia = settings: 10 µM unless noted

Measured: growth

COc1nc2ccccc2s1
inactive: HCT-15 colon 98% | HT29 colon 102% | SNB-75 CNS 81% | SNB-19 CNS 110% | U251 CNS 108% | PC-3 prostate 89.1% | SK-MEL-5 melanoma 97.5% | UACC-62 melanoma 103% | LOX IMVI melanoma 82.1% | SK-MEL-28 melanoma 100% | SK-MEL-2 melanoma 100% | EKVX NSCLC 108% | SN12C renal 99.3% | UO-31 renal 73.3% | TK-10 renal 111% | ACHN renal 94.6% | CAKI-1 renal 90.5% | A498 renal 101% | CCRF-CEM leukemia 102% | MOLT-4 leukemia 103%

CC(=O)N=c1ccc2nc3c(cc(N)c4ccccc43)oc-2c1
inactive: SNB-75 CNS 34% | TK-10 renal 47.6% | ACHN renal 32.5% | A498 renal 80.5%
active: HCT-15 colon -75.5% | HT29 colon 1.15% | SNB-19 CNS -11.1% | U251 CNS -73.7% | PC-3 prostate 2.46% | SK-MEL-5 melanoma -100% | UACC-62 melanoma -61.2% | LOX IMVI melanoma -74.3% | SK-MEL-28 melanoma -2.3% | SK-MEL-2 melanoma -42.4% | EKVX NSCLC 2.37% | SN12C renal -72.8% | UO-31 renal -43.9% | CAKI-1 renal -23.1% | CCRF-CEM leukemia -11.5% | MOLT-4 leukemia -37.2%

Cc1ccccc1CC(N)C(=O)O (stereo not given)
inactive: HCT-15 colon 117% | HT29 colon 107% | SNB-75 CNS 91.4% | SNB-19 CNS 108% | U251 CNS 102% | PC-3 prostate 90.4% | SK-MEL-5 melanoma 117% | UACC-62 melanoma 103% | LOX IMVI melanoma 106% | SK-MEL-28 melanoma 115% | SK-MEL-2 melanoma 109% | EKVX NSCLC 103% | SN12C renal 105% | UO-31 renal 91.7% | TK-10 renal 115% | ACHN renal 100% | CAKI-1 renal 96.6% | A498 renal 109% | CCRF-CEM leukemia 110% | MOLT-4 leukemia 109%

COc1cccc(C(=O)NNC(=O)c2cccc3ccccc23)c1
inactive: HCT-15 colon 100% | HT29 colon 98.2% | SNB-75 CNS 98.7% | SNB-19 CNS 110% | U251 CNS 102% | PC-3 prostate 106% | SK-MEL-5 melanoma 107% | UACC-62 melanoma 128% | LOX IMVI melanoma 98.5% | SK-MEL-28 melanoma 117% | SK-MEL-2 melanoma 107% | EKVX NSCLC 106% | SN12C renal 108% | UO-31 renal 97% | TK-10 renal 120% | ACHN renal 106% | CAKI-1 renal 102% | A498 renal 105% | CCRF-CEM leukemia 104% | MOLT-4 leukemia 98.8%

CN1CCN(C(=S)S)CC1
inactive: HCT-15 colon 100% | HT29 colon 75.5% | SNB-75 CNS 105% | SNB-19 CNS 103% | U251 CNS 102% | PC-3 prostate 98.4% | SK-MEL-5 melanoma 111% | UACC-62 melanoma 101% | LOX IMVI melanoma 87.9% | SK-MEL-28 melanoma 115% | SK-MEL-2 melanoma 114% | EKVX NSCLC 106% | SN12C renal 108% | UO-31 renal 98.4% | TK-10 renal 111% | ACHN renal 105% | CAKI-1 renal 99.5% | A498 renal 118% | CCRF-CEM leukemia 89% | MOLT-4 leukemia 105%

CC(=O)N(C(C)=O)c1ccc(C)cc1
inactive: HCT-15 colon 96% | HT29 colon 105% | SNB-75 CNS 89.1% | SNB-19 CNS 93.8% | U251 CNS 97.6% | PC-3 prostate 93.7% | SK-MEL-5 melanoma 95.5% | UACC-62 melanoma 91.4% | LOX IMVI melanoma 92.1% | SK-MEL-28 melanoma 107% | SK-MEL-2 melanoma 106% | EKVX NSCLC 92.6% | SN12C renal 96.1% | UO-31 renal 92.4% | TK-10 renal 99.1% | ACHN renal 112% | CAKI-1 renal 92.7% | A498 renal 119% | CCRF-CEM leukemia 106% | MOLT-4 leukemia 93.9%

O=Cc1ccc(O)c(O)c1
inactive: HCT-15 colon 103% | HT29 colon 105% | SNB-75 CNS 87.2% | SNB-19 CNS 86% | U251 CNS 102% | PC-3 prostate 82.9% | SK-MEL-5 melanoma 95.3% | UACC-62 melanoma 98.2% | LOX IMVI melanoma 91.2% | SK-MEL-28 melanoma 92.4% | SK-MEL-2 melanoma 103% | EKVX NSCLC 103% | SN12C renal 94.9% | UO-31 renal 84.2% | TK-10 renal 107% | ACHN renal 114% | CAKI-1 renal 112% | A498 renal 88.4% | CCRF-CEM leukemia 57.8% | MOLT-4 leukemia 80.5%

Cc1cc2nc(C)c(C)nc2cc1C
inactive: HCT-15 colon 107% | HT29 colon 108% | SNB-75 CNS 99.4% | SNB-19 CNS 111% | U251 CNS 98.3% | PC-3 prostate 81.4% | SK-MEL-5 melanoma 95.3% | UACC-62 melanoma 99.5% | LOX IMVI melanoma 97.2% | SK-MEL-28 melanoma 110% | SK-MEL-2 melanoma 113% | EKVX NSCLC 98.4% | SN12C renal 115% | UO-31 renal 78.2% | TK-10 renal 118% | ACHN renal 90.7% | CAKI-1 renal 81.8% | A498 renal 114% | CCRF-CEM leukemia 102% | MOLT-4 leukemia 106%

OCC(O)COc1ccc(Cl)cc1Cl (stereo not given)
inactive: HCT-15 colon 105% | HT29 colon 93.9% | SNB-75 CNS 85.8% | SNB-19 CNS 93.3% | U251 CNS 89.3% | PC-3 prostate 97.3% | SK-MEL-5 melanoma 109% | UACC-62 melanoma 96.6% | LOX IMVI melanoma 111% | SK-MEL-28 melanoma 96.5% | SK-MEL-2 melanoma 97.4% | EKVX NSCLC 96.5% | SN12C renal 95% | UO-31 renal 89.4% | TK-10 renal 101% | ACHN renal 93.2% | CAKI-1 renal 96% | A498 renal 99% | CCRF-CEM leukemia 119% | MOLT-4 leukemia 99.2%

Nc1cc2ccccc2c(O)c1O
inactive: HCT-15 colon 16% | HT29 colon 95.8% | SNB-75 CNS 90.4% | SNB-19 CNS 90.2% | U251 CNS 40.2% | PC-3 prostate 43.7% | SK-MEL-5 melanoma 74.7% | UACC-62 melanoma 90.9% | SK-MEL-28 melanoma 110% | SK-MEL-2 melanoma 85.3% | EKVX NSCLC 83.4% | UO-31 renal 55.2% | TK-10 renal 114% | CAKI-1 renal 84.5% | A498 renal 97.2% | CCRF-CEM leukemia 19.6%
active: LOX IMVI melanoma -52.6% | SN12C renal -22.3% | ACHN renal 9.52% | MOLT-4 leukemia -6.45%

Cn1c2ccccc2c2nnc(NCCCCO)nc21
inactive: HCT-15 colon 88.9% | HT29 colon 102% | SNB-75 CNS 56.2% | SNB-19 CNS 94.7% | U251 CNS 103% | PC-3 prostate 100% | SK-MEL-5 melanoma 94.4% | UACC-62 melanoma 103% | LOX IMVI melanoma 89.1% | SK-MEL-28 melanoma 109% | SK-MEL-2 melanoma 108% | EKVX NSCLC 76.3% | SN12C renal 94.3% | UO-31 renal 68.4% | TK-10 renal 123% | ACHN renal 87.2% | CAKI-1 renal 66.4% | A498 renal 105% | CCRF-CEM leukemia 107% | MOLT-4 leukemia 97.7%

Cn1c(=O)c2[nH]c(CC(=O)O)nc2n(C)c1=O
inactive: HCT-15 colon 107% | HT29 colon 101% | SNB-75 CNS 98.1% | SNB-19 CNS 100% | U251 CNS 103% | PC-3 prostate 96.8% | SK-MEL-5 melanoma 106% | UACC-62 melanoma 108% | LOX IMVI melanoma 101% | SK-MEL-28 melanoma 101% | SK-MEL-2 melanoma 105% | EKVX NSCLC 101% | SN12C renal 104% | UO-31 renal 93.5% | TK-10 renal 102% | ACHN renal 111% | CAKI-1 renal 102% | A498 renal 98.4% | CCRF-CEM leukemia 106% | MOLT-4 leukemia 103%

CCOc1ccc2c(c1)c(C)cc(C)[n+]2CC
inactive: HCT-15 colon 112% | HT29 colon 81.8% | SNB-75 CNS 71.2% | SNB-19 CNS 64.8% | U251 CNS 45.7% | PC-3 prostate 48.7% | SK-MEL-5 melanoma 78.3% | UACC-62 melanoma 92.8% | LOX IMVI melanoma 73.8% | SK-MEL-28 melanoma 102% | SK-MEL-2 melanoma 97.9% | EKVX NSCLC 35.9% | SN12C renal 64.6% | UO-31 renal 65.9% | TK-10 renal 97% | ACHN renal 94.1% | CAKI-1 renal 86.2% | A498 renal 88.9% | CCRF-CEM leukemia 71.2% | MOLT-4 leukemia 64.6%

O=C(O)C1CCCN1C(=O)OCc1ccccc1 (stereo not given)
inactive: HCT-15 colon 108% | HT29 colon 97.6% | SNB-75 CNS 81.6% | SNB-19 CNS 104% | U251 CNS 108% | PC-3 prostate 108% | SK-MEL-5 melanoma 104% | UACC-62 melanoma 109% | LOX IMVI melanoma 88.4% | SK-MEL-28 melanoma 105% | SK-MEL-2 melanoma 94.7% | EKVX NSCLC 117% | SN12C renal 103% | UO-31 renal 80.9% | TK-10 renal 106% | ACHN renal 109% | CAKI-1 renal 94.6% | A498 renal 108% | CCRF-CEM leukemia 112% | MOLT-4 leukemia 96.2%

CN(C)c1ncnc2c1cnn2C
inactive: HCT-15 colon 113% | HT29 colon 109% | SNB-75 CNS 90.7% | SNB-19 CNS 99.1% | U251 CNS 101% | PC-3 prostate 85.2% | SK-MEL-5 melanoma 97.2% | UACC-62 melanoma 92.9% | LOX IMVI melanoma 94.9% | SK-MEL-28 melanoma 112% | SK-MEL-2 melanoma 110% | EKVX NSCLC 102% | SN12C renal 97.2% | UO-31 renal 90.6% | TK-10 renal 108% | ACHN renal 110% | CAKI-1 renal 100% | A498 renal 112% | CCRF-CEM leukemia 87.4% | MOLT-4 leukemia 117%

O=[N+]([O-])c1ccc(-c2nc(N(CCO)CCO)c3ccccc3n2)o1
inactive: CCRF-CEM leukemia 21.1% | MOLT-4 leukemia 12.5%
active: HCT-15 colon -3.11% | HT29 colon -27.7% | SNB-75 CNS -91.7% | SNB-19 CNS -0.996% | U251 CNS 7.6% | PC-3 prostate -0.975% | SK-MEL-5 melanoma -99% | UACC-62 melanoma -71.6% | LOX IMVI melanoma -65.6% | SK-MEL-28 melanoma -64.8% | SK-MEL-2 melanoma -62.7% | EKVX NSCLC -32.4% | SN12C renal 4.44% | UO-31 renal -40.6% | TK-10 renal -14.1% | ACHN renal -14.5% | CAKI-1 renal -28.2% | A498 renal -77.1%
